Bioassay records: PubChem, National Center for Advancing Translational Sciences (NCATS)
The sample as a whole holds a higher share of hits than the screen did.
IL1B secr inh: inhibitors of inflammasome signaling (IL-1 beta secretion). AID 743279. THP-1 LPS/ATP IL-1B secretion, AlphaLISA, 16 h; stronger effect = lower value. actives 4.7% (n = 360,000). activity change, % at 57.5 µM; in the data active means activity change below about -50%; inconclusive means mostly about -30% to -49%
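Secreted IL-1B measured by AlphaLISA bead assay after 16 h compound exposure of THP-1 cells; compounds (final up to 57.5 uM) added 1 h before LPS (250 ng/mL) and ATP (1.25 mM) stimulation; lower signal means less secretion.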
HT1080 IDH1KD tx: kills HT-1080 cells with IDH1 knockdown | actives 2% (n = 360,000) | HT-1080 IDH1 knockdown viability, ATP luminescence, 48 h | Potency, µM (doses to about 46.1 µM), without a hit: at the top dose activity, negative = toxicity, actives largely listed as cytotoxic;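 further: potency means the concentration at half of the fitted maximal effect; 0% = DMSO wells and -100% = cell-free medium wells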
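% activity derives from luminescence (CellTiter-Glo), normalised to DMSO and no-cell wells. HT-1080-IDH1KD cells, 750/well, had 48 h compound exposure at 37 °C.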
ALOX12 inh: inhibitors of human 12S-lipoxygenase ALOX12. P18054. AID 1671190. actives 1.1% (n = 580,000). purified 12hLO, xylenol orange hydroperoxide absorbance. Potency, µM (doses to about 108 µM), for inactives: at the highest dose activity change, negative = inhibition, most hits filed as inhibitors; further: potency means the concentration at half of the fitted maximal effect
Target sequence (P18054 whole entry, looked up): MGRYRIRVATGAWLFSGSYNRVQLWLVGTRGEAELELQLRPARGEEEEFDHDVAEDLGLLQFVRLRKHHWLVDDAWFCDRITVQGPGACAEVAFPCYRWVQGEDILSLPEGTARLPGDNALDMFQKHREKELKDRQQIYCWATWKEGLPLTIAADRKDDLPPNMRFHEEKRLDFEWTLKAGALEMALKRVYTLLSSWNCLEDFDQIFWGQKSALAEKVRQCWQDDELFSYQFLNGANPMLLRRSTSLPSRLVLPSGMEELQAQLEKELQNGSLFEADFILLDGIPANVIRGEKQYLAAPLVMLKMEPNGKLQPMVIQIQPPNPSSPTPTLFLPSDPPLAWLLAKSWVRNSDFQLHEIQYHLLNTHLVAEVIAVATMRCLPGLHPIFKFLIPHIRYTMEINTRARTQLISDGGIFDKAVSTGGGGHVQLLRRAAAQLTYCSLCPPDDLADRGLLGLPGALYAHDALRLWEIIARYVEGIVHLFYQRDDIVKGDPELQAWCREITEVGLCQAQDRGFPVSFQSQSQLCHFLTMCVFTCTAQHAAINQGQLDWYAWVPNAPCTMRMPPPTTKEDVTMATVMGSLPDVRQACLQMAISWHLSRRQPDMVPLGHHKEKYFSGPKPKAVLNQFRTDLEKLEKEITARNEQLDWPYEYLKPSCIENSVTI
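Hydroperoxide product was detected by ferrous iron/xylenol orange as the 573 to 405 nm absorbance ratio. Arachidonic acid at 40 uM (final) was turned over for 30 min at room temperature by 150 nM human 12hLO, pH 7.0 Hepes buffer, after 15 min compound preincubation.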
TDP1 cell CPT: growth inhibition of DT40 Tdp1-/-;hTDP1 cells with camptothecin (screen for TDP1 inhibitors). chicken DT40 Tdp1-/-;hTDP1 cells + 20 nM CPT, ATP luminescence, 48 h. Potency, µM (titrated, usually from 46.2 µM), inactives show at the highest dose activity change, negative = growth inhibition, hits mostly inhibitors. actives 12% (n = 420,000). AID 686979; further: potency means the concentration at half of the fitted maximal effect; nearly all actives have a fitted effect of over 55% in size
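Chicken DT40 Tdp1-/- cells stably complemented with human TDP1 were seeded at 400 cells/well in medium containing 20 nM camptothecin, exposed to pin-transferred compounds, and grown at 37 °C for at least 48 hr. Viability was read as ATP luminescence.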
HT1080NT lethal: kills 2HG-producing HT-1080-NT fibrosarcoma cells | HT-1080-NT fibrosarcoma viability, CellTiter-Glo ATP luminescence, 48 h | Potency, µM (titrated, usually from 46.1 µM), without a hit: at the highest dose activity, negative = less viability, actives largely listed as cytotoxic | actives 1.6% (n = 360,000) | AID 686970;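 further: NT is the 2HG producing partner of a matched IDH1 knockdown line; potency means the concentration at half of the fitted maximal effect; 0% = DMSO-treated cells and -100% = media-only wells without cells; nearly all actives have a fitted effect of over 55% in size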
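Compounds were tested in concentration-response format on HT-1080-NT cells for 48 hours at 37 degrees C. Cell viability came from CellTiter-Glo luminescence; curves were classified by r2, response magnitude and activity.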
TDP1 cell noCPT: qHTS for Inhibitors of human tyrosyl-DNA phosphodiesterase 1 (TDP1): qHTS in cells in absence of CPT. DT40 Tdp1-/- hTDP1 cells, no CPT, ATP luminescence, 48 h. Potency, µM (series often up to 46.2 µM), without a hit: at the top dose activity change, negative = growth inhibition, most hits filed as inhibitors. actives 15% (n = 420,000); further: potency means the concentration at half of the fitted maximal effect; nearly all actives have a fitted effect of over 55% in size
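Seeded 400 DT40-hTDP1 cells/well (vehicle DMSO, no 20 nM CPT); pinned compounds; ≥48 hr at 37 °C; CellTiter-Glo luminescence as viability measure.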
* hit, by the source's call; i = inactive; ? = inconclusive; · = no result given; [ ] = remark or other dose. Unless noted, the call rests on the fitted dose curve; in most records, active means well fitted curve in the direction sought with a large enough effect; inconclusive means small, poorly fitted or top-dose-only effect, or another doubt; inactive means no such curve, though single readings can be large; an effect the other way counts as inactive or inconclusive. Unless noted, on the % scale 0 is the no-effect control and ±100 the full control effect.

SMILES	IL1B secr inh	HT1080 IDH1KD tx	ALOX12 inh	TDP1 cell CPT	HT1080NT lethal	TDP1 cell noCPT
CNC(=O)CCn1nc(-c2ccc(C)cc2)c2ccccc2c1=O	16	7%	·	0%	14%	-16%
O=C(Cn1cc(C(=O)c2ccco2)c2ccccc21)Nc1ccccc1	-11	-27%	-11%	10µM*	-9%	12µM*
Cc1cccc(N2CCN(C(=O)Cn3nc(C)n4cccc4c3=O)CC2C)c1 (configuration not stated)	4	-1%	2%	?	-4%	-25%
COc1ccc2cc(CNCCOCCOCCNCc3ccc4cc(OC)ccc4c3)ccc2c1	-99*	16µM*	?	2.6µM*	?	2.6µM*
CC(C)Cc1cc(CN2CCC(CO)(Cc3cccc(C(F)(F)F)c3)CC2)[nH]n1	-82*	?	-14%	?	?	?
COc1cccc(C(=O)Nc2ccc3nc(SCc4ccc(C)cc4)sc3c2)c1	·	·	0%	16µM*	·	16µM*
CCC(c1nnnn1-c1ccc2c(c1)OCCO2)N1CCc2ccccc2C1 (configuration not stated)	4	-9%	5%	?	-2%	?
O=C(CSCc1ccc(F)cc1)N1CCc2c([nH]c3ccccc23)C1c1ccc(F)cc1 (configuration not stated)	·	·	0%	18µM*	·	18µM*
O=C(Nc1nnc(C2CC2)s1)c1cc(=O)[nH]c2ccccc12	·	·	2%	·	·	·
COc1ccc(CCNC(=O)Cn2c(=O)n(-c3ccc(OC)c(OC)c3)c(=O)c3ccccc32)cc1OC	·	·	-13%	-6%	·	-4%
COc1ccc(C2=NOC3(CCCN(Cc4ccc(C(F)(F)F)cc4)C3)C2)cc1 (configuration not stated)	·	·	6%[6.33 µM]	·	·	·
COc1cccc(-n2nnnc2SCC(=O)Nc2cccc(NC(C)=O)c2)c1	?	-21%	17%	-19%	-8%	-19%
O=C(NCCCNc1ccc(C(F)(F)F)cc1[N+](=O)[O-])c1cc(F)c(F)cc1Cl	-22	?	0%	?	?	18µM*
Cc1cc(C(=O)Nc2ccccc2C(C)(C)C)c2ccccc2n1	·	·	-44%	·	·	·
COc1ccc(-c2cc(-c3ccccc3)nc(NN)n2)cc1OC	?	?	?	3.7µM*	?	?
CC(=O)N1CCCC1c1nc(C2CN(C(=O)CCn3cc(C)cn3)C2)no1 (configuration not stated)	·	·	-2%	·	·	·
O=C(NCCc1ccc(F)cc1)Nc1ccc([N+](=O)[O-])cc1	-100*	?	60%	29µM*	?	16µM*
COc1ccc(C2C(C(=O)OCC3CCCO3)=C(C)NC3=C2C(=O)CC(c2ccco2)C3)cc1O (configuration not stated)	?	-11%	8.9µM*	?	-7%	?
OCC1(Cc2ccccc2C(F)(F)F)CCN(Cc2ccccc2)CC1	-61*	-13%	0%	?	-24%	?
COc1ccc2c(c1OC)C(=O)N1c3ccccc3C(=O)N(c3ccc(F)cc3)C21 (configuration not stated)	-15	11%	429%	?	4%	12µM*
COC(=O)C(C)(C)ONC(=O)Nc1ccc(Br)cc1	0	1%	-4%	23µM*	2%	-14%
CN(C)c1ccc(/C=N/Nc2nncc3ccccc23)cc1	54	1%	-24%	?	4%	13µM*
O=C(NC(=S)NCCO)c1cn(-c2ccccc2)nc1-c1ccccc1	-4	17%	40µM*	-22%	23%	-19%
O=C(Cn1c(-c2ccccc2)c[n+]2ccsc12)c1ccc([N+](=O)[O-])cc1	6	?	-14%	23µM*	?	23µM*
CN(CCC1CCOCC1)C(=O)c1ccc2oc(-c3cccc(F)c3)nc2c1	·	·	22%	·	·	·
SMILES	IL1B secr inh	HT1080 IDH1KD tx	ALOX12 inh	TDP1 cell CPT	HT1080NT lethal	TDP1 cell noCPT
CCC(C(=O)NCc1ccc(C)cc1)c1ccccc1 (configuration not stated)	2	3%	25µM*	-2%	1%	-27%
Cc1ccc(CSc2nc(-c3ccc(C(C)(C)C)cc3)nc3cc(=O)[nH]n23)cc1	·	·	14%	?	·	?
O=C(NCc1nnc2n1C(C(=O)N1CCOCC1)CC2)c1ccc(Cl)cc1Cl (configuration not stated)	·	·	2%[6.33 µM]	·	·	·
C[n+]1nc(Nc2ccccc2)sc1-c1ccc(O)cc1	-15	3%	?	?	?	-29%
COc1ccc(NC(=O)c2sc3nc(C)nc(N4CCOCC4)c3c2C)c(OC)c1	10	7%	14%	-3%	16%	-22%
CS(=O)(=O)N1CCC(C2CCN(C(=O)c3ccn[nH]3)C2)CC1 (configuration not stated)	·	·	27%	·	·	·
Cc1nonc1C1CCCN1Cc1nc(-c2ccccc2Cl)oc1C (configuration not stated)	24	5%	-2%	?	7%	15µM*
COc1ccc2nc3sc(C(=O)NCCc4ccc(Cl)cc4)cc3cc2c1	·	·	?	9%	·	-13%
CCCn1c(NC(=O)C2CCN(C(=O)c3ccc(F)cc3)CC2)nc2ccccc21	0	-5%	i	18µM*	0%	?
CCOC(=O)N1CCC(NC(=O)c2ccc3c(c2)sc2nc(-c4ccccc4)cn23)CC1	-15	-22%	67%	15µM*	-12%	9.2µM*
Cc1ccc(N2CCN(C(CCc3ccccc3)C(=O)Nc3c(C)cccc3C)CC2)cc1 (configuration not stated)	-14	-9%	-12%	?	0%	15µM*
OCCCn1c(C2CCCN2c2nc(-c3ccc(F)cc3)cs2)nc2cc(C(F)(F)F)ccc21 (configuration not stated)	-57*	-14%	-5%	8.2µM*	-10%	?
CC(=O)c1cccc(NS(=O)(=O)c2cc(-c3cnc(C4CC4)o3)ccc2C)c1	40	23µM*	-9%	5.8µM*	21µM*	5.2µM*
CC(C)(C)c1ccc(Cn2nnc3c(=O)[nH]c(C4CCCN(C(=O)Cc5cccs5)C4)nc32)cc1 (configuration not stated)	-19	?	-29%	23µM*	?	?
